Screening data: PubChem BioAssay, several laboratories
Shown are actives, neighbours in structure and some others; about 1.5% of the full set was active somewhere.
STK33 inh = inhibitors of purified STK33 kinase, primary screen, biochemical, ADP-Glo luminescence, homogeneous, cell-free; Serine/threonine-protein kinase 33 (Homo sapiens), Q9BYT3; MBP phosphorylation; inhibition, % at 10 µM; 320,000 compounds, 0.073% hits;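 active = inhibition at or above 25%, using the most active replicate where run in duplicate; inactive = inhibition below 25%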
Dyrk1A ADPGlo = rat Dyrk1A kinase inhibitors, primary screen, biochemical, single point, plate reader; AID 504441, 2011; 310,000 compounds, 0.43% hits; ADP-Glo luminescence, NFATc1 peptide; inhibition, % at 12.5 µM; in the data active = inhibition above about 50%;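 note: plate controls were vehicle with enzyme for no effect and no enzyme for full effect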
HIF activator = HIF pathway transcriptional activators, primary screen, cell-based, U2OS HRE-luciferase, luminescence; U2OS HRE-luciferase reporter; normalized: DMSO 0%, desferrioxamine 100%; activation, % at 7.5 µM (by protocol); 300,000 compounds, 0.32% hits; AID 1910, 2009;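 active = mean activation of at least 10% of the iron chelator positive control signal, with at least half of replicates also reaching 10%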
PP1 inh = PP1-alpha phosphatase inhibitors, primary screen, counter-screen for PP5 inhibitor project, biochemical, fluorescence, OMFP substrate, single point; inhibition, % at 6.7 µM; purified PP1alpha; Serine/threonine-protein phosphatase PP1-alpha catalytic subunit (Homo sapiens), P62136; 320,000 compounds, 0.9% hits;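 active = inhibition above the mean inhibition of all tested compounds plus 3 SD, computed separately for each screening campaign, cut at about 15% in these data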
Target sequence (P62136 whole entry, looked up): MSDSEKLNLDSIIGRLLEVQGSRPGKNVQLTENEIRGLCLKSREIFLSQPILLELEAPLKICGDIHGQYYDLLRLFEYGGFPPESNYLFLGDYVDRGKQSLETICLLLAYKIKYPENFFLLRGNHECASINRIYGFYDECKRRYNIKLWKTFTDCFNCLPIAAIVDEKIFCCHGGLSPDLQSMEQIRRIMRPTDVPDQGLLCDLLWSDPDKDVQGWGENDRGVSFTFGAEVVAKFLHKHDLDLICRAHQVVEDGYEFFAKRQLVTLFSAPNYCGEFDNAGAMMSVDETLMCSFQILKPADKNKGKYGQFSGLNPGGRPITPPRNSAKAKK
PP5 primary = PP5 phosphatase inhibitors, primary screen, biochemical, fluorescence | 320,000 compounds, 0.18% hits | Serine/threonine-protein phosphatase 5 (Homo sapiens), P53041 | AID 1987, 2009 | purified PP5c, OMFP substrate fluorescence | inhibition, % at 6.7 µM;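 active = inhibition above the campaign's mean inhibition across all tested compounds plus 3 SD, cut at about 9.5% in these data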;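 note: 0% = DMSO only and 100% = 100 µM cantharidin control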
PP1 confirm = PP1 phosphatase inhibitors, confirmation, biochemical, fluorescence, OMFP substrate, triplicate; inhibition, % at 6.7 µM; purified PP1alpha; 1,900 compounds, 52% hits; shares compounds with PP1 inh;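 active = mean PP1 inhibition above a set limit taken from the earlier primary screen, cut at about 15% in these data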
PP5 counter = PP5 phosphatase inhibition by PP1 hits, confirmation, counter-screen for PP1 inhibitor project, biochemical, fluorescence, triplicate. AID 2360, 2010. purified PP5c, OMFP fluorescence. shares compounds with PP1 inh. 1,900 compounds, 4% hits. inhibition, % at 6.7 µM;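 active = mean PP5 inhibition over triplicate wells above about 9.5% taken from the earlier PP1 screen, limit read from the data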
* hit, by the source's call; . = no result shown.

SMILES | STK33 inh | Dyrk1A ADPGlo | HIF activator | PP1 inh | PP5 primary | PP1 confirm | PP5 counter
COc1cc([N+](=O)[O-])cc(/C=N/NC(=O)c2cc(-c3ccccc3)nc3ccccc23)c1O | -1.4 | 1.9 | 4.2 | 40.0* | -0.6 | 40.1* | -1.1
Cc1nnc(C)n1/N=C/c1c(O)ccc2ccccc12 | 0.7 | -0.3 | -5.8 | -0.3 | 1.1 | . | .
C=CCn1c(SCC(=O)NCC(c2ccccc2)N(C)C)nnc1C1CCCCC1 (stereo not drawn) | -0.1 | 2.7 | . | -0.1 | 2.6 | . | .
COc1ccc2ccccc2c1/C=N/NC(=S)Nc1cc(S(=O)(=O)N2CCOCC2)ccc1N1CCOCC1 | -1.2 | -8.4 | 1.1 | 3.2 | 1.7 | . | .
O=C(O)c1cc(-c2ccc(Cl)cc2)n(-c2ccc(F)cc2)n1 | -0.6 | 1.4 | -1.6 | 46.9* | 0.3 | 37.2* | -2.5
O=C(N/N=C/c1cccnc1)c1cccc(S(=O)(=O)Nc2cccc(Cl)c2)c1 | 0.5 | . | -26.9 | -2.6 | 0.6 | . | .
CCC(C)(C)c1ccc(OCCCC[n+]2cccc(C)c2C)c(C(C)(C)CC)c1 | -2.0 | 7.5 | -2.9 | 20.2* | 1.7 | -3.0 | 0.6
COc1ccc(CCNC(=O)CCNC(=O)c2ccccc2Cl)cc1 | -1.7 | 1.9 | -0.3 | 0.9 | 1.1 | . | .
Cc1ccc(C2(C)NC(=O)N(CC(=O)Nc3nc(-c4ccccn4)cs3)C2=O)cc1 (stereo not drawn) | 0.7 | -1.9 | -31.2 | 25.6* | 2.0 | 42.9* | 4.7
CCc1ccc(C(=O)CSc2nc(C)cc(=O)[nH]2)cc1 | -1.0 | -3.2 | 0.1 | -3.5 | 0.6 | . | .
O=C(c1ccc(Cl)c(Cl)c1)N1CCC(=O)N(C(COCc2cccc(Cl)c2)Cc2ccccc2)CC1 (stereo not drawn) | -1.5 | 4.8 | 0.3 | 19.9* | 4.4 | 9.3 | 0.8
Nc1nc(NC(=O)c2ccccc2)nn1-c1ccccc1 | -0.2 | 19.0 | 0.6 | -2.5 | 3.3 | . | .
Cc1ccc(CSCC2Nc3ccc(C(=O)N4CCN(c5cccc(C)c5)C(C)C4)cc3NC2=O)cc1 (stereo not drawn) | 0.9 | . | 0.1 | 18.7* | 0.9 | 29.1* | -5.7
CCN1CCN(S(=O)(=O)c2ccc(Cl)c(C(=O)N(C)Cc3ccco3)c2)CC1 | . | 0.3 | . | . | . | . | .
CC(C)(C)c1cc(Br)ccc1OCC(=O)Nc1ncn[nH]1 | -0.5 | -1.0 | 0.2 | 23.4* | 0.3 | 19.6* | -1.7
O=C(NCCC1CCCCN1S(=O)(=O)c1ccc(Cl)cc1)C(=O)NCc1cccnc1 (stereo not drawn) | 1.0 | . | -9.5 | 52.3* | 2.1 | -3.1 | -1.1
COc1ccc(-n2nnnc2SC(C)C(=O)NC2CCCC2)cc1 (stereo not drawn) | -1.4 | 4.9 | . | 0.7 | 2.1 | . | .
O=C(COc1cc2oc(=O)c3c(c2cc1Cl)CCC3)N1C[C@H]2C[C@@H](C1)c1cccc(=O)n1C2 | 1.1 | 3.9 | -0.3 | -4.6 | 2.7 | . | .
COc1cccc(/C=N/NC(=O)C(=O)Nc2ccccc2OC(F)(F)C(F)F)c1O | -0.3 | 4.4 | 26.0* | 19.6* | 1.9 | 27.1* | -3.3
CC(=O)N1N=C(c2ccccc2OC(=O)/C=C/c2ccccc2)CC1c1ccccc1 (stereo not drawn) | -1.9 | . | 0.0 | 21.3* | 1.9 | 0.5 | -0.2
COc1cccc(C(=O)Nc2nnc(SCC(=O)Nc3ccc(NC(C)=O)cc3)s2)c1 | -0.4 | -3.0 | 0.0 | 0.4 | 1.6 | . | .
CCC(=O)N1N=C(c2c(-c3ccccc3)c3cc(Cl)ccc3[nH]c2=O)CC1c1ccco1 (stereo not drawn) | 0.2 | -5.5 | -0.1 | 27.1* | -0.6 | 10.1 | -1.2
Cc1noc(C)c1C(=O)Nc1ccccc1C(=O)NCCc1ccccc1 | 0.1 | 0.7 | 0.0 | 20.7* | 3.5 | 0.5 | -2.1
COc1cc(/C=N/NC(=O)c2cc(-c3ccco3)nc3ccccc23)cc(OC)c1O | -0.1 | 3.7 | 0.0 | 12.3 | -0.2 | . | .
COc1cc(/C=C2/C(=N)N3C(=NC2=O)SN=C3S(C)(=O)=O)ccc1OC(=O)c1ccco1 | 0.0 | . | 0.0 | -2.7 | 3.5 | . | .
SMILES | STK33 inh | Dyrk1A ADPGlo | HIF activator | PP1 inh | PP5 primary | PP1 confirm | PP5 counter
O=c1[nH]c(CSc2nc3ccccc3s2)nc2ccccc12 | 1.4 | -5.7 | 1.9 | -2.9 | 2.7 | . | .
O=C(O)c1ccc2c(=O)n3c(nc2c1)/C(=C/c1ccccc1Br)CC3 | 2.1 | 14.1 | 0.4 | 0.7 | 0.9 | . | .
CN(C(=O)C1CC1)C1CCS(=O)(=O)C1 (stereo not drawn) | -0.1 | 8.3 | -14.3 | -2.9 | -1.3 | . | .
Cc1cn2c(=O)c(C(=O)N3CCN(c4ccccc4Cl)CC3)cnc2s1 | -3.2 | -4.0 | 1.5 | -4.8 | -2.5 | . | .
Cc1nn(CC(=O)Nc2ccc3c(c2)nc2n3CCN(C3CCCCC3)C2)c(=O)c2ccccc12 | 0.3 | . | -0.2 | 20.1* | 2.6 | 6.3 | -0.5
Cc1cc(C)cc(N2C(=O)C=CC2=O)c1 | . | 1.9 | . | . | . | . | .
CCn1nc(C(=O)NCCc2ccc3c(c2)OCCO3)c2ccccc2c1=O | 0.0 | -7.9 | . | . | . | . | .
O=C(c1ccc(N2CCN(C(=O)c3ccc(F)cc3F)CC2)cc1)c1cccc(F)c1 | 1.2 | 3.6 | -0.3 | -6.2 | 5.7 | . | .
O=C(O)C1C2C=CC(O2)C1C(=O)Nc1ccccc1C(F)(F)F (stereo not drawn) | -0.5 | -5.7 | -0.2 | -3.1 | 0.5 | . | .
Cc1ccc(S(=O)(=O)NC(C)(C)CN2CCCCC2)cc1 | -0.8 | 5.1 | -2.8 | 2.3 | 2.7 | . | .
Cc1ccc(C(=O)CSc2nc(-c3ccccc3)ccc2C#N)cc1 | -0.7 | -4.1 | 0.3 | -1.6 | 1.1 | . | .
O=C(N/N=C/c1ccc(-c2ccc(S(=O)(=O)Nc3ncccn3)cc2)o1)c1cc2ccccc2cc1O | 1.5 | 21.2 | 0.3 | 21.3* | 3.1 | 15.6* | -0.7
CCC(C)(C)c1ccc(OCCCC[n+]2ccc(C)cc2)c(C(C)(C)CC)c1 | 4.0 | . | 0.2 | 20.9* | 2.1 | -6.0 | -0.1
O=C1/C(=C\c2cccnc2)Sc2ccccc21 | 1.5 | 4.8 | -0.3 | 18.9* | 2.8 | 16.4* | -3.2
O=[N+]([O-])c1ccc(N2N=C(c3ccco3)CC2c2ccccc2)cc1 (stereo not drawn) | 2.1 | 1.6 | -0.5 | 19.1* | -3.0 | 1.6 | -3.9
CN1CCN(C(c2ccc(C(F)(F)F)cc2)c2cc(Cl)c3cccnc3c2O)CC1 (stereo not drawn) | 0.1 | . | 2.8 | 21.2* | 4.5 | 1.6 | -2.6
N#Cc1c(SCC(=O)Nc2nc3ccccc3s2)sc2c(O)cc(=O)[nH]c12 | 2.9 | . | . | 18.7* | 0.6 | 0.9 | -2.9
COc1ccc(/C=C2\N=C(c3c(-c4ccccc4)noc3C)OC2=O)cc1OC | 0.1 | 33.8 | -0.2 | 19.1* | 0.7 | -3.4 | -2.1
